The nature of experiment [1]: Nuclear factor erythroid 2-related factor 2/antioxidant responsive element (Nrf2/ARE) small molecule agonists: qHTS cell viability counter screen in human keratinocytes (AID 1919968; active = well fitted curve in the direction sought with a large enough effect in the repeat runs; an effect the other way counts as inactive or inconclusive; also: nearly all actives have a fitted effect of over 55% in size; also: potency is read from the fitted curve at half-maximal effect). Summed up: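 After a 5 h attachment period, ARE-reporter keratinocytes were dosed with compounds in DMSO and then cultured 23 h at 37 C. Cell viability came from CellTiter-Fluor signal read after a further 1 h.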
For orientation: Quantitative high-throughput screening tests each substance at several concentrations.

Experiment [2] concerns the target Gonadotropin-releasing hormone receptor (Homo sapiens) (UniProt P30968). The experiment in a line: Human gonadotropin-releasing hormone receptor (GnRHR) small molecule agonists, calcium flux assay in GnRHR-HEK293 cells (AID 1920063). Also: nearly all actives have a fitted effect of over 35% in size. Summed up:
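We seeded human GnRHR-expressing HEK293 cells for 18 hours, loaded them with calcium dye for an hour at 37 C, added test compounds, and recorded fluorescence intensity kinetically for three minutes.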
For orientation: Calcium assays in cells follow changes in intracellular calcium, usually with a dye or a luminescent sensor.

Experiment [3] has as its target KiSS-1 receptor (Homo sapiens) (UniProt Q969F8). As to the kind of experiment: Human kisspeptin (KISS1R) small molecule agonists, calcium flux assay in KISS1R-HEK293 cells (AID 1920064; active = well fitted curve in the direction sought with a large enough effect in the repeat runs; an effect the other way counts as inactive or inconclusive). A digest of the protocol:
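Kinetic calcium assay, 1 s sampling over 3 min at Ex/Em 480/540, in HEK293 cells engineered with human KISS1R; compounds delivered in DMSO after 1 h dye loading.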

Experiment [4] is described as follows: G protein-coupled receptor (GPCR) small molecule agonists, calcium flux assay: HEK293 wild type cell line counter screen (AID 1920065). Summed up:
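Calcium-sensitive dye, loaded 1 h at 37 C into cells cultured 18 h, reports compound-evoked calcium release as fluorescence (Ex/Em 480/540), measured over 3 min. Agonist mode; 15-point titrations, triplicate.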

The nature of experiment [5]: p53 small molecule agonists, cell-based qHTS assay with human liver microsomes: qHTS cell viability counter screen (AID 1963579). Also: nearly all actives have a fitted effect of over 45% in size. Also: potency is read from the fitted curve at half-maximal effect. Summed up:
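p53RE-bla cells, 4,000/well, dosed 5 hours after plating, with human liver microsomes (0.5 mg/mL final) plus NADPH (0.5 mg/mL final), 16 hours at 37 C. Viability read as CellTiter-Glo luminescence after 30 min at room temperature.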

Experiment [6] in a line: p53 small molecule agonists, cell-based qHTS assay with rat liver microsomes: qHTS cell viability counter screen (AID 1963580). Also: nearly all actives have a fitted effect of over 45% in size. Summed up:
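p53RE-bla HCT-116 cells were exposed 16 h at 37 C to compounds with rat liver microsomes (0.5 mg/mL) and NADPH (0.5 mg/mL). Viability was measured in the same wells as ATP content by CellTiter-Glo luminescence.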

Experiment [7] is described as follows: p53 small molecule agonists, cell-based qHTS assay: qHTS cell viability counter screen (AID 1963581). Also: nearly all actives have a fitted effect of over 45% in size. Also: potency is read from the fitted curve at half-maximal effect. Summed up:
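Following 5 h attachment, HCT-116 p53RE-bla cells took up compound for 16 h at 37 C; the reporter was read with B/G FRET substrate (2 h RT), and viability then via CellTiter-Glo ATP luminescence.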

The nature of experiment [8]: p53 small molecule agonists, cell-based qHTS assay (AID 1963582; active = well fitted activation curve with a large enough effect in the signal ratio in the repeat runs, not every such curve was filed as active; the % refers to the signal ratio). A digest of the protocol:
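In this cell-based concentration-response screen, a p53 response element drives beta-lactamase; cells received DMSO-borne compounds after 5 h culture and were incubated a further 16 h before FRET substrate development.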

Experiment [9] addresses 5-hydroxytryptamine receptor 2A (Homo sapiens) (UniProt P28223). As to the kind of experiment: 5-hydroxytryptamine receptor 2A (HTR2A) small molecule antagonists, cell-based qHTS assay (AID 1963586). Also: nearly all actives have a fitted effect of over 45% in size. Summed up:
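Antagonist-mode intracellular calcium assay: DOI (4 nM) added after 5 min compound pre-incubation at room temperature to dye-loaded HTR2A-CHO cells. Fluorescence followed for 3 min, sampled every second.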

Experiment [10] has the same target. As to the kind of experiment: 5-hydroxytryptamine receptor 2A (HTR2A) small molecule agonists, cell-based qHTS assay (AID 1963587). Also: nearly all actives have a fitted effect of over 30% in size. Summed up:
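CHO cells stably expressing human HTR2A, plated 18 h, loaded with calcium dye 1 h at 37 C. Agonist mode: compounds added and intracellular calcium fluorescence recorded kinetically for 2 min at 1 sec intervals.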

In experiment [11] the target is Muscarinic acetylcholine receptor M1 (Homo sapiens) (UniProt P11229). As to the kind of experiment: Cholinergic receptor muscarinic 1 (CHRM1) small molecule antagonists, cell-based qHTS assay (AID 1963588). Also: nearly all actives have a fitted effect of over 40% in size. Summed up: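 CHRM1-CHO calcium-flux assay, antagonist mode. Cells were seeded 18 h, dye-loaded 1 h at 37 C and given compound for 5 min at RT, then acetylcholine was added at 50nM. FDSS fluorescence was read 3 min; 15 concentrations, three runs.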

Experiment [12] shares this target. As to the kind of experiment: Cholinergic receptor muscarinic 1 (CHRM1) small molecule agonists, cell-based qHTS assay (AID 1963589). Also: nearly all actives have a fitted effect of over 35% in size. A digest of the protocol:
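Measures agonist-induced intracellular calcium rise. Stable human CHRM1 CHO line, 1 h dye load at 37 C, compounds from DMSO, kinetic fluorescence read.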

Experiment [13] can be described thus: cAMP Responsive Elements (CRE) small molecule agonists, cell-based qHTS assay (AID 1963590). A digest of the protocol:
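A CRE-responsive beta-lactamase reporter in HEK 293T cells was used. Treatment ran 3 h at 37 C; detection used LiveBLAzer B/G FRET substrate for 2 h at room temperature.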

A short description of experiment [14]: cAMP Responsive Elements (CRE) small molecule antagonists, cell-based qHTS assay (AID 1963591; active = well fitted inhibition curve with a large enough effect in the signal ratio in the repeat runs, not every such curve was filed as active; the % refers to the signal ratio). A digest of the protocol: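 HEK293T cells carrying a CRE-driven beta-lactamase reporter receive compound and NKH477 (0.25 uM final) for 3 h. Fluorescence from LiveBLAzer B/G FRET substrate is read after 2 h at room temperature.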
Experiment [15] addresses Beta-2 adrenergic receptor (Homo sapiens) (UniProt P07550). As to the kind of experiment: Adrenergic beta2 receptor (ADRB2) small molecule antagonists, cell-based qHTS assay (AID 1963592). Also: series mostly up to about 92 µM; nearly all actives have a fitted effect of over 50% in size. Summed up:
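Cells (CHO, stable ADRB2 overexpression) incubated 18-20hr at 37C; compounds added from DMSO; agonist mix (1nM isoproterenol, 100uM IBMX, 25uM Ro-20-1724) added; 0.5hr RT; d2-cAMP and anti-cAMP-cryptate added; 1hr RT; 665/615 nm read.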

Experiment [16] shares this target. As to the kind of experiment: Adrenergic beta2 receptor (ADRB2) small molecule agonists, cell-based qHTS assay (AID 1963593).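 Also: CHO cells stably overexpressing human ADRB2.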 Summed up:
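CHO cells stably over-expressing ADRB2 were plated overnight at 37C, then dosed with compounds plus a stimulation mix containing 100uM IBMX and 25uM Ro-20-1724 for 0.5hr at room temperature. cAMP was measured by HTRF competition, 1hr.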

Experiment [17] addresses D(2) dopamine receptor (Homo sapiens) (UniProt P14416). The experiment in a line: Dopamine D2 receptor (DRD2) small molecule agonists, cell-based qHTS assay (AID 1963594). Also: nearly all actives have a fitted effect of over 35% in size. A digest of the protocol:
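HEK293 cells stably expressing human DRD2, pre-treated with PDE inhibitor Ro20-1724 (0.1 mM final) and compound 10 min at room temperature, then stimulated with NKH477 (200nM […]) for 30 min. cAMP read by HTRF (665/620 nm).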

The target is the same in experiment [18]. The experiment in a line: Dopamine D2 receptor (DRD2) small molecule antagonists, cell-based qHTS assay (AID 1963595; active = well fitted inhibition curve with a large enough effect in the signal ratio in the repeat runs, with a control signal flat; the % refers to the signal ratio). Summed up: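 Stable D2 receptor HEK293 line, 24 h after seeding. Compound preincubated 10 min, then quinpirole (12 nM) with forskolin analogue NKH477 (200 nM), 30 min, room temperature. Detection by time-resolved FRET of cAMP.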
Experiment [19] is described as follows: p53 small molecule agonists, cell-based qHTS assay with human liver microsomes (AID 1963577). Summed up: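 p53RE-bla cells, 4,000/well, compound added after 5 h, with human liver microsomes 0.5 mg/mL and NADPH 0.5 mg/mL final; 16 h at 37 C, then LiveBLAzer 2 h RT, fluorescence.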
The nature of experiment [20]: p53 small molecule agonists, cell-based qHTS assay with rat liver microsomes (AID 1963578). A digest of the protocol: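 p53RE-bla cells, 4,000/well, pre-incubated 5 h, then given compounds plus rat liver microsomes (0.5 mg/mL final) and NADPH (0.5 mg/mL final). Incubation 16 h at 37 C; beta-lactamase reporter read by LiveBLAzer fluorescence after 2 h at room temperature.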

Results filed as inconclusive are left out. The source made the active and inactive calls. Unless noted, calls follow the shape of the full dose curve.

Chain of Muscarinic acetylcholine receptor M1 (Homo sapiens) (P11229 whole entry, looked up): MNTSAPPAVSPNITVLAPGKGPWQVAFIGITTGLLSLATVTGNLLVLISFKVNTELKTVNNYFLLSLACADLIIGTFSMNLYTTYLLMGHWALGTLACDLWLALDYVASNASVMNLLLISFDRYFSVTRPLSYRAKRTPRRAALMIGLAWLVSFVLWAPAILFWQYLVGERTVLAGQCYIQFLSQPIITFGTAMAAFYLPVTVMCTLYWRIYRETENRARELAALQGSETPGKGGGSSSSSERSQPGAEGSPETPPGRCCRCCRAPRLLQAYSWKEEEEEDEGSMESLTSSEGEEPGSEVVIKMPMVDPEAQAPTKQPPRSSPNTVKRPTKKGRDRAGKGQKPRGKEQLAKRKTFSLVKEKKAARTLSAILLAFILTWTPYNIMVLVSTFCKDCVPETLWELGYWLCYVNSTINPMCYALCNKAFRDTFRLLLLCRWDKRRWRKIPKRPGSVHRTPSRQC
Chain of D(2) dopamine receptor (Homo sapiens) (P14416 whole entry, looked up): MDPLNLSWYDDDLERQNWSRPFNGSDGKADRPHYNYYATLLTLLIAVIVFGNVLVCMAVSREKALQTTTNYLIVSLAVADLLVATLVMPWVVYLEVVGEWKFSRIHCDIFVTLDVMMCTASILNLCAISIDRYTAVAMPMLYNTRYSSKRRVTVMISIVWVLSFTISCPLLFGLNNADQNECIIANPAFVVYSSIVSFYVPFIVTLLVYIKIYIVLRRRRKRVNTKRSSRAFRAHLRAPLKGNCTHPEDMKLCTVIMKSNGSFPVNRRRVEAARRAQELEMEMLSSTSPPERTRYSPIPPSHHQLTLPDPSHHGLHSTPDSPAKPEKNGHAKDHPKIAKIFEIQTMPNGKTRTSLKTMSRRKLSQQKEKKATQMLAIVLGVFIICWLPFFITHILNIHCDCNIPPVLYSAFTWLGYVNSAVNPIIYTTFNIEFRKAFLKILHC
Chain of KiSS-1 receptor (Homo sapiens) (Q969F8 whole entry, looked up): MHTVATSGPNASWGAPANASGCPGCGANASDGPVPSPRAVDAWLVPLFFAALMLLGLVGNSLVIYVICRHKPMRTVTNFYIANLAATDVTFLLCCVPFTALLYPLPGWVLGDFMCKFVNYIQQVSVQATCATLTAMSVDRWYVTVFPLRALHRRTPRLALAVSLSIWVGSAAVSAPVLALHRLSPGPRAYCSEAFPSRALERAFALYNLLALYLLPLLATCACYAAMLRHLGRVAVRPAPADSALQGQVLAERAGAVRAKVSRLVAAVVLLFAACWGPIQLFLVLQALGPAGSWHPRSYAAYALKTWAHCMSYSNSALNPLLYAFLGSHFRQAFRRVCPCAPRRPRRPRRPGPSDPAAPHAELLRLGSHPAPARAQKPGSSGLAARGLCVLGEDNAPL
Chain of Beta-2 adrenergic receptor (Homo sapiens) (P07550 whole entry, looked up): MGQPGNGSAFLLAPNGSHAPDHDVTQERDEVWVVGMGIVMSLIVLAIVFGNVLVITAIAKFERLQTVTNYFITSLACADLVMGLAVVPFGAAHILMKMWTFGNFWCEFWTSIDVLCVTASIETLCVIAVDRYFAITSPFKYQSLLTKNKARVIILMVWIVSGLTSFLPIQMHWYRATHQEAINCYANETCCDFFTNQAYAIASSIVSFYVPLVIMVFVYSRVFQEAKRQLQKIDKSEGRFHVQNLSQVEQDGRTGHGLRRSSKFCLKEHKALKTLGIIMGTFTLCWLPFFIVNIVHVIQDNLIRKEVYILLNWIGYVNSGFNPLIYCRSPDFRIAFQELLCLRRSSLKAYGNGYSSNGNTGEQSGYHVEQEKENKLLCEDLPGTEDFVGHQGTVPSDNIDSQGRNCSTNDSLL
Chain of Gonadotropin-releasing hormone receptor (Homo sapiens) (P30968 whole entry, looked up): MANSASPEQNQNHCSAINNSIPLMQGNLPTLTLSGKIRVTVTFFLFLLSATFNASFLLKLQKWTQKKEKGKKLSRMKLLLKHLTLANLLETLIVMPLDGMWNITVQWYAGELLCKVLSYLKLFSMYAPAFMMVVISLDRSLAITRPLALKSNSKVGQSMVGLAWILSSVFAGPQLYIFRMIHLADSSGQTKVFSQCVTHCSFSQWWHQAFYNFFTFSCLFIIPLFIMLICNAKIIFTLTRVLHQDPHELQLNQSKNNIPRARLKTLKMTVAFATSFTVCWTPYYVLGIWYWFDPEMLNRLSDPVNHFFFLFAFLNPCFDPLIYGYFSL
Chain of 5-hydroxytryptamine receptor 2A (Homo sapiens) (P28223 whole entry, looked up): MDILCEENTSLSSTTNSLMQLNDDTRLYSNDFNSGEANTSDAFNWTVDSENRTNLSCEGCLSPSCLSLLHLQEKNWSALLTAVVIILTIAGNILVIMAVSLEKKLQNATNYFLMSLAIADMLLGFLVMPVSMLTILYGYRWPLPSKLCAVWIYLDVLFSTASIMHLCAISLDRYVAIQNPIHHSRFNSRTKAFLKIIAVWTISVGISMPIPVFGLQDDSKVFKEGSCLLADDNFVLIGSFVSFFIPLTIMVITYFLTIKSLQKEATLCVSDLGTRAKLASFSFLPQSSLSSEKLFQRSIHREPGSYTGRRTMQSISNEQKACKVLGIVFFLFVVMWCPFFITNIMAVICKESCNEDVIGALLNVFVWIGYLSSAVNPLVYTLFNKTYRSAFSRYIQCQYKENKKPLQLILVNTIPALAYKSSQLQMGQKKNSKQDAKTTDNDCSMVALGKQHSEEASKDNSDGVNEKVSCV

As to `CC(C)CP(=S)(S)CC(C)C`, the Potency result in experiment [1], in [2], in experiment [3], in experiment [4], in experiment [5] and in experiment [6] was “inactive” in each case. For the same molecule, the Potency result in experiment [7], in experiment [8], in experiment [9], in experiment [10], in [11] and in experiment [12] was “inactive” throughout. The Potency result in experiment [13], in [14], in [15], in experiment [16], in experiment [17] and in [18] was “inactive” in each case.

Turning to `CCCCCC[N+](=O)[O-]`, the Potency entry in experiment [1], in experiment [2], in [3], in [4], in experiment [19] and in experiment [5] was “inactive” in each case. Moreover, the Potency result in [7], in experiment [8], in experiment [9], in experiment [10], in [11] and in [12] was “inactive” in each case. The Potency result in experiment [13], in experiment [14], in experiment [15], in [16], in [17] and in [18] was “inactive” each time.

As for `BrCCCCCCBr`, the Potency entry in experiment [1], in experiment [2], in experiment [3], in [4], in [20] and in experiment [6] was “inactive” throughout. Besides, the Potency result in experiment [8], in experiment [9], in experiment [10], in [11], in [12] and in experiment [13] was “inactive” each time. For the same molecule, the Potency result in experiment [14], in [15] and in experiment [16] was “inactive” in each case. In [5], the Potency was 20.4 µM (active).

As for `NC(=S)C(N)=S`, the Potency entry in experiment [1], in experiment [2], in experiment [3], in experiment [4], in [20] and in experiment [5] was “inactive” each time. Moreover, the Potency entry in experiment [6], in experiment [8], in experiment [9], in experiment [10], in [11] and in experiment [12] was “inactive” each time. Further, the Potency entry in experiment [13], in [14], in experiment [15], in experiment [17] and in experiment [18] was “inactive” throughout.

`CCC[CH2][Sn]([CH2]CCC)([CH2]CCC)[CH2]CCC`: the Potency in [1] was 12.2 µM (active); in [7], 40.8 µM (active). The Potency result in experiment [2], in experiment [3], in experiment [4], in experiment [20], in [6] and in experiment [9] was “inactive” each time. In addition, the Potency entry in experiment [11] and in [12] was “inactive” throughout.

Consider `COC(=O)C1(O)c2ccccc2-c2ccccc21`, for which the Potency result in experiment [1], in experiment [2], in experiment [3], in experiment [4], in experiment [19] and in experiment [20] was “inactive” throughout. Also, the Potency result in experiment [7], in experiment [8], in [10], in [11], in experiment [12] and in [13] was “inactive” throughout. Moreover, the Potency entry in experiment [15] and in experiment [18] was “inactive” throughout.
